DNMT1 block: human DNMT1 methyltransferase inhibitors, primary screen, biochemical, molecular beacon, fluorescence, HinP1I cleavage, uHTS; DNA (cytosine-5)-methyltransferase 1 (Homo sapiens), P26358; inhibition (reported as % activation of signal), % at 10 µM; hit rate 0.83% among 360,000; AID 588458, 2011; in the data active means inhibition above about 50%
UHRF1 binding: UHRF1 methylated DNA binding inhibitors, primary screen, counter-screen for MBD2 inhibitor project, biochemical, TR-FRET, human UHRF1, single concentration | AID 687016, 2013 | inhibition, % at 4.4 µM | UHRF1 binding to methylated oligo | E3 ubiquitin-protein ligase UHRF1 (Homo sapiens), Q96T88 | hit rate 0.75% among 370,000; in the data active means inhibition above about 21%;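 further: UHRF1 SRA domain binding a hemimethylated CpG hairpin DNA probe; 0% = median of test compound wells and 100% = reference inhibitor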
Target sequence (Q96T88 whole entry, looked up, the tested form may be a part): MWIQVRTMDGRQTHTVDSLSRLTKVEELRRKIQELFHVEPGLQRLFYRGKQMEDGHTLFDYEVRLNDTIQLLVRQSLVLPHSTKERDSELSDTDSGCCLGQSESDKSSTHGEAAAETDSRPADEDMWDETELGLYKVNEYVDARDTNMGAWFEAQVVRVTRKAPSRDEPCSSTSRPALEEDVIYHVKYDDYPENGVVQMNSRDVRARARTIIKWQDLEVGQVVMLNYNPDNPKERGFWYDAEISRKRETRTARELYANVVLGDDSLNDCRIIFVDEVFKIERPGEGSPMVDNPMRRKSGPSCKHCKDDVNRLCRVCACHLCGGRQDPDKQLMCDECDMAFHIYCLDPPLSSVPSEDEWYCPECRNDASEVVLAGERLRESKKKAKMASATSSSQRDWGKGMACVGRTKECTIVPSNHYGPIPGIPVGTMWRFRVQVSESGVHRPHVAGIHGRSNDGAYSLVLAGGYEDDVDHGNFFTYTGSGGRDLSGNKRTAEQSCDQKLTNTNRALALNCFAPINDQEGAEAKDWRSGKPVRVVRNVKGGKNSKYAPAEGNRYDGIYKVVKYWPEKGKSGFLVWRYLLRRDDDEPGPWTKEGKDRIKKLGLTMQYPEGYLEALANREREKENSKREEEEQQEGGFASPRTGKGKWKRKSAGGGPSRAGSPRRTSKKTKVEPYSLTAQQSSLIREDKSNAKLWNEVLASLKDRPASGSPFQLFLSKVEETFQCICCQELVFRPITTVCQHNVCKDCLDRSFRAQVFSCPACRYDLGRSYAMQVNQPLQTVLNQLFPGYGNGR
rCAG RNA binder: binders of r(CAG) RNA repeats, primary screen, biochemical, fluorescence; inhibition, % at 3 µM; r(CAG) RNA repeat, TO-PRO-1 dye displacement fluorescence; hit rate 1.3% among 370,000;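 active means inhibition above the plate cutoff, the mean of all test compounds on that plate plus 3 SD, cut at about 35% in these data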;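 further: 0% = DMSO alone and 100% = 100 µM mitoxantrone as full dye displacement; higher means more dye released from RNA so lower well fluorescence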
LEDGF integ inh: blockers of LEDGF/p75-dependent integrase strand transfer – biochemical, TR-FRET, high throughput, primary screen. TR-FRET IN-LEDGF/p75 DNA integration, Eu/Cy5. AID 743269, 2014. HIV-1 integrase (with human LEDGF/p75). hit rate 0.64% among 370,000. inhibition, % at 3.7 µM;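 active means inhibition above the screen-wide mean plus 3 SD, cut at about 13% in these data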;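 further: signal is the Cy5 over europium emission ratio at 671 and 618 nm; 0% = plate median of compound wells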
MBD2 DNA inh: inhibitors of MBD2 binding to methylated DNA, primary screen, biochemical, TR-FRET, DNA-binding domain, human; Methyl-CpG-binding domain protein 2 (Homo sapiens), Q9UBB5; MBD2 binding to methylated oligonucleotide; inhibition, % at 4.4 µM; hit rate 0.31% among 370,000; AID 686964, 2013; in the data active means inhibition above about 13%
PG9 binder: binders of HIV-1 gp120 antibody PG9, primary screen, biochemical, TR-FRET; TR-FRET gp120-PG9 antibody binding; inhibition, % at 6.7 µM; AID 624416, 2012; HIV-1 gp120 / PG9 antibody interaction; hit rate 0.43% among 360,000; in the data active means inhibition above about 8.5%
Active calls of the source: *. Compounds with a hit are over-represented: about 3.5% of the library has one in this group of screens.

What do the screens show for `COc1ccc(-c2nnc(SCC(=O)N(C)C3CCS(=O)(=O)C3)n2CC(C)C)cc1` (stereo not given)?
DNMT1 block: 0; UHRF1 binding: -1; rCAG RNA binder: 3; LEDGF integ inh: -3; MBD2 DNA inh: -1; PG9 binder: 0

What do the screens show for `COc1cc(NC(=O)c2ccc(NS(=O)(=O)c3c(C)noc3C)cc2)cc(OC)c1`?
DNMT1 block: -2; UHRF1 binding: -2; rCAG RNA binder: 18; LEDGF integ inh: 1; MBD2 DNA inh: 4; PG9 binder: -3

How did COc1ccc(NC(=O)/C(C#N)=C\c2ccc(-c3cc(C(=O)O)ccc3C)o2)cc1 do in these assays?
DNMT1 block: 16; UHRF1 binding: 12; rCAG RNA binder: 59*; LEDGF integ inh: -1; MBD2 DNA inh: 3; PG9 binder: -4

Results for COC(=O)c1ccc2nc(-c3ccco3)c(Cc3cccc(Cl)c3)n2c1 ?
UHRF1 binding: 22*; rCAG RNA binder: 14; LEDGF integ inh: 6; MBD2 DNA inh: 8; PG9 binder: -1

What do the screens show for `CN1C[C@@H]2[C@@H]3C(=O)N(Cc4ccccc4)C(=O)[C@@H]3[C@](Cc3ccccc3)(C1=O)N2C(=O)c1ccc(Br)cc1`?
DNMT1 block: -4; UHRF1 binding: 1; rCAG RNA binder: 0; LEDGF integ inh: -2; MBD2 DNA inh: 4; PG9 binder: 0

How did CCCCn1c(=O)[nH]c2nc3cc(NC(C)=O)ccc3nc2c1=O do in these assays?
DNMT1 block: 3; UHRF1 binding: 45*; rCAG RNA binder: -9; LEDGF integ inh: -3; MBD2 DNA inh: -1; PG9 binder: 1

How did C=CCOC(=O)N[C@H](c1ccc(-c2ccccc2)cc1)[C@H](C)/C=C/CC(=O)OC do in these assays?
UHRF1 binding: -1; rCAG RNA binder: 0; LEDGF integ inh: 1; MBD2 DNA inh: -2

What do the screens show for `O=C(O)CCCCCN=Cc1c(O)c2ccccc2oc1=O`?
DNMT1 block: 5; UHRF1 binding: 23*; rCAG RNA binder: 1; LEDGF integ inh: -3; MBD2 DNA inh: -3; PG9 binder: -1

Results for CC(C)(C)NC(=S)N/N=C/c1c(Cl)cccc1Cl ?
DNMT1 block: 0; UHRF1 binding: 36*; rCAG RNA binder: 4; LEDGF integ inh: 3; MBD2 DNA inh: 0; PG9 binder: -2

How did COC(=O)c1ccc2nc(-c3cccc(Cl)c3)c(Cc3ccccc3C(F)(F)F)n2c1 do in these assays?
UHRF1 binding: 22*; rCAG RNA binder: 4; LEDGF integ inh: 0; MBD2 DNA inh: 13; PG9 binder: -1

What do the screens show for `O=c1c2c3c(sc2n(CCN2CCCC2)c(=O)n1Cc1ccco1)CCCCC3`?
DNMT1 block: 3; UHRF1 binding: 0; rCAG RNA binder: 7; LEDGF integ inh: 3; MBD2 DNA inh: -4; PG9 binder: -1

What do the screens show for `COC(=O)[C@]12C[C@H](CC(=O)NCc3cccc4ccccc34)C(=O)N(Cc3ccco3)C1=C[C@H](C(C)(C)C)O[C@@H]2C`?
UHRF1 binding: -2; rCAG RNA binder: 2; LEDGF integ inh: -1; MBD2 DNA inh: 1

What do the screens show for `NC(=O)CSc1nnc(-c2ccc(S(=O)(=O)N3CCCCC3)cc2)n1-c1ccccc1`?
DNMT1 block: 0; UHRF1 binding: 40*; rCAG RNA binder: -4; LEDGF integ inh: -1; MBD2 DNA inh: 4; PG9 binder: 0

Results for O=C(CCSc1nnc2ccccn12)Nc1ccc(F)cc1 ?
DNMT1 block: 0; UHRF1 binding: 0; rCAG RNA binder: -2; LEDGF integ inh: 0; MBD2 DNA inh: 10; PG9 binder: 1

What do the screens show for `CCOC(=O)CCCCC(=O)c1[nH]c(=O)[nH]c1CSc1nc(-c2ccccc2)c(C#N)c(=O)[nH]1`?
DNMT1 block: 3; UHRF1 binding: -2; rCAG RNA binder: 56*; LEDGF integ inh: 15*; MBD2 DNA inh: -1; PG9 binder: -2

What do the screens show for `CCN(CC)CCCn1c(=S)[nH]c2ncccc2c1=O`?
DNMT1 block: 10; UHRF1 binding: 21*; rCAG RNA binder: 1; LEDGF integ inh: 2; MBD2 DNA inh: 11; PG9 binder: 0

How did COC(=O)c1ccc2nc(-c3cccc(Cl)c3)c(Cc3cccc(F)c3)n2c1 do in these assays?
UHRF1 binding: 19; rCAG RNA binder: 11; LEDGF integ inh: 8; MBD2 DNA inh: 2; PG9 binder: 0

How did CC(/C=C1\SC(=S)N(CCC(=O)Nc2ccc(O)cc2)C1=O)=C\c1ccccc1 do in these assays?
DNMT1 block: -19; UHRF1 binding: 0; rCAG RNA binder: 19; LEDGF integ inh: 0; MBD2 DNA inh: 6; PG9 binder: -1

Results for CC(C)(C)c1ccc(C(=O)N2CCN(CCNC(=O)C(=O)NCc3ccc(Cl)cc3)CC2)cc1 ?
DNMT1 block: -1

What do the screens show for `COc1ccc(-c2nc(=S)c3c(n2Cc2cccnc2)CC(C)(C)OC3)cc1`?
DNMT1 block: -4; UHRF1 binding: 24*; rCAG RNA binder: -1; LEDGF integ inh: 0; MBD2 DNA inh: 10; PG9 binder: -1

Results for CC1=C(C#N)c2nc(N)c(C#N)c(C)c2/C1=C\c1ccc(OCC(=O)O)c(Cl)c1 ?
DNMT1 block: -1; UHRF1 binding: -2; rCAG RNA binder: 47*; LEDGF integ inh: 6; MBD2 DNA inh: -5; PG9 binder: -4

How did O=C(O)CCCN1C(=O)/C(=C\c2ccccc2OCc2ccccc2)SC1=S do in these assays?
DNMT1 block: 1; UHRF1 binding: 1; rCAG RNA binder: 52*; LEDGF integ inh: 6; MBD2 DNA inh: -2; PG9 binder: -2

Results for O=C(c1ccc(S(=O)(=O)N2CCCC2)cc1)N1CCCCC1 ?
DNMT1 block: 3; UHRF1 binding: 4; rCAG RNA binder: -3; LEDGF integ inh: -1; MBD2 DNA inh: 0; PG9 binder: 1

How did CCOC(=O)C1CCCN(C(=O)c2ccccc2SCCOC)C1 (stereo not given) do in these assays?
DNMT1 block: 1; UHRF1 binding: 2; rCAG RNA binder: -6; LEDGF integ inh: 0; MBD2 DNA inh: 5; PG9 binder: 0

Results for CN(C)c1ccc(-c2ccnc3c2CC(C)(C(=O)NCCC(F)(F)F)O3)cc1 (stereo not given) ?
DNMT1 block: 4; UHRF1 binding: 2; rCAG RNA binder: -3; LEDGF integ inh: 0; MBD2 DNA inh: 2; PG9 binder: -1

How did CNC(=S)NNC(=O)c1ccccc1Br do in these assays?
DNMT1 block: 4; UHRF1 binding: 21*; rCAG RNA binder: -2; LEDGF integ inh: 3; MBD2 DNA inh: -2; PG9 binder: -2

Results for Cc1ccc(S(=O)(=O)N2[C@@H](c3cccc(Cl)c3)C(C(=O)O)=CC[C@H]2c2cccc(Cl)c2)cc1 ?
DNMT1 block: 8; UHRF1 binding: 0; rCAG RNA binder: 9; LEDGF integ inh: 3; MBD2 DNA inh: -3; PG9 binder: 0

Source: PubChem
